# “And” between values parts separate entries of the source, which are not always exact repeats. Equal entries are not always repeated. More than one record can exist for a structure, and the calls need not agree. The source made the active and inactive calls. Entries that show only a call come without a potency. Unless noted, the call rests on the fitted dose curve; in most records, active means well fitted curve in the direction sought with a large enough effect in the repeat runs; inconclusive means weak or mixed curves; inactive means no such curve, though single readings can be large; an effect the other way counts as inactive or inconclusive.
# Experiments:
# [1] = qHTS assay to test for compound auto fluorescence at 535 nm (green) in HEK293 cells (AID 720680); settings: green autofluorescence 485/535 nm; series mostly up to 46 µM
# [2] = qHTS assay to test for compound auto fluorescence at 460 nm (blue) in HEK293 cell free culture (AID 720681); settings: cell-free medium, autofluorescence 405/460 nm (blue); series mostly up to 46 µM
# Outline: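 Compounds were added to cell-free DMEM with 10% FBS and fluorescence read directly. The blue channel used 405 nm excitation and 460 nm emission, with triamterene as the reference fluorophore.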
# [3] = qHTS assay to test for compound auto fluorescence at 535 nm (green) in HEK293 cell free culture (AID 720682); settings: cell-free medium, green autofluorescence 485/535 nm, stronger effect = higher value; series mostly up to 46 µM
# Outline: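 No cells present: wells hold DMEM supplemented with 10% FBS, into which compound or vehicle is pinned. Green emission is then recorded (485 nm excitation, 535 nm emission) and scaled to fluorescein.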
# [4] = qHTS assay to test for compound auto fluorescence at 590 nm (red) in HEK293 cell free culture (AID 720683); settings: cell-free medium autofluorescence, Ex540/Em590 red; series mostly up to 46 µM
# Outline: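 Cell-free wells of DMEM with 10% FBS received compound, and intrinsic fluorescence was read at excitation/emission 540/590 nm. Values expressed as equivalence to Rose Bengal sodium.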
# [5] = qHTS assay to test for compound auto fluorescence at 590 nm (red) in HepG2 cell free culture (AID 720684); settings: cell-free medium autofluorescence, red 540/590 nm; series mostly up to 46 µM
# Outline: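 Auto fluorescence equivalency versus Rose Bengal sodium, red channel Ex/Em 540/590 nm; compounds in cell-free MEM/10% FBS; DMSO vehicle control.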
# [6] = qHTS assay to test for compound auto fluorescence at 460 nm (blue) in HepG2 cell free culture (AID 720685); settings: Cell-free culture medium, blue autofluorescence 405/460 nm; series mostly up to 46 µM
# Outline: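 Cell-free plates of MEM plus 10% FBS received 23 nL compound or DMSO vehicle; blue-channel (405/460 nm) intensity scored against triamterene as reference fluorophore.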
# [7] = qHTS assay to test for compound auto fluorescence at 460 nm (blue) in HepG2 cells (AID 720687); settings: autofluorescence 405/460 nm, 1 h; series mostly up to 46 µM; further: potency means the concentration at half of the fitted maximal effect
# Outline: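 HepG2 cells in MEM with 10% FBS, attached overnight at 37 C, were exposed to compound or DMSO for 1 hr at 37 C, 5% CO2. Blue fluorescence was read at 405/460 nm, with triamterene as reference fluorophore.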
# [8] = biological target: Glucocorticoid receptor (Homo sapiens) (UniProt P04150); assay: qHTS assay to identify small molecule agonists of the glucocorticoid receptor (GR) signaling pathway (AID 720691; active means well fitted activation curve with a large enough effect in the signal ratio in the repeat runs, not every such curve was filed as active; inconclusive means weak or mixed curves, or effect the other way; inactive means no such curve, though single readings can be large or run the other way; the % refers to the signal ratio); settings: GR-bla HeLa, beta-lactamase reporter ratio, 18 h
# Outline: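 HeLa GR-bla reporter line; cells pre-incubated 4 h, compound in DMSO 18 h at 37 C; LiveBLAzer B/G FRET substrate 2 h RT; fluorescence intensity read-out.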
# [9] = biological target: Glucocorticoid receptor (Homo sapiens) (UniProt P04150); assay: qHTS assay to identify small molecule antagonists of the glucocorticoid receptor (GR) signaling pathway (AID 720692; active means well fitted inhibition curve with a large enough effect in the signal ratio in the repeat runs, not every such curve was filed as active; inconclusive means weak or mixed curves, or effect the other way; inactive means no such curve, though single readings can be large or run the other way; the % refers to the signal ratio; further: potency means the concentration at half of the fitted maximal effect); settings: GR-bla HeLa, beta-lactamase FRET ratio, dexamethasone-stimulated, 18 h; series mostly up to 58.5 µM
# Outline: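 Read-out: beta-lactamase FRET substrate fluorescence, 2 h at room temperature, in HeLa cells stably carrying a GRE-driven bla reporter. Compounds were co-incubated with 5 nM dexamethasone agonist (final) for 18 h at 37 C.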
# [10] = qHTS assay to identify small molecule antagonists of the glucocorticoid receptor (GR) signaling pathway - cell viability counter screen (AID 720693); settings: GR-bla HeLa viability, CellTiter-Glo luminescence, 18 h, with 5 nM dexamethasone present; series mostly up to 58.5 µM; further: nearly all actives have a fitted effect of over 55% in size; further: potency means the concentration at half of the fitted maximal effect
# [11] = qHTS assay for identifying genotoxic compounds that show differential cytotoxicity against isogenic chicken DT40 cell lines with known DNA damage response pathways - Rev3 mutant cell line (AID 743014); settings: chicken DT40 Rev3-/- viability, CellTiter-Glo, 40 h; series mostly up to 68.4 µM; further: nearly all actives have a fitted effect of over 55% in size; further: potency means the concentration at half of the fitted maximal effect
# [12] = qHTS assay to identify small molecule antagonists of the androgen receptor (AR) signaling pathway - cell viability counter screen (AID 743033; further: nearly all actives have a fitted effect of over 45% in size; further: potency means the concentration at half of the fitted maximal effect); settings: AR-bla HEK293 viability, CellTiter-Glo luminescence, 16 h; series mostly up to 58.5 µM
# [13] = qHTS assay to identify small molecule antagonists of the androgen receptor (AR) signaling pathway using the MDA cell line - cell viability counter screen (AID 743041; further: nearly all actives have a fitted effect of over 45% in size); settings: MDA-kb2 viability, CellTiter-Fluor, 16 h, cells co-treated with R1881 androgen agonist; series mostly up to 70.3 µM
# Outline: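 Compound exposure lasted 16 h at 37C in MDA-kb2 AR-luc cells stimulated with R1881. Protease-based CellTiter-Fluor reagent was applied for the final 30 min and fluorescence measured.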
# [14] = qHTS assay for identifying genotoxic compounds that show differential cytotoxicity against isogenic chicken DT40 cell lines with known DNA damage response pathways - Rad54/Ku70 mutant cell line (AID 743015); settings: DT40 Rad54/Ku70 mutant viability, CellTiter-Glo, 40 h; series mostly up to 66.8 µM; further: nearly all actives have a fitted effect of over 60% in size; further: potency means the concentration at half of the fitted maximal effect
# [15] = biological target: Androgen receptor (Homo sapiens) (UniProt P10275); assay: qHTS assay to identify small molecule antagonists of the androgen receptor (AR) signaling pathway (AID 743035; active means well fitted inhibition curve with a large enough effect in the signal ratio in the repeat runs, not every such curve was filed as active; inconclusive means weak or mixed curves, or effect the other way; inactive means no such curve, though single readings can be large or run the other way; the % refers to the signal ratio; further: potency means the concentration at half of the fitted maximal effect); settings: HEK293 AR-UAS-bla, R1881-stimulated, beta-lactamase FRET, 16 h; series mostly up to 58.5 µM
# Outline: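 AR-bla HEK293 reporter cells; 4 h settle at 37C/5% CO2; compound + R1881 agonist, 16 h at 37C; LiveBLAzer B/G FRET substrate 2 h RT; fluorescence intensity read. qHTS format.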
# [16] = qHTS assay to test for compound auto fluorescence at 535 nm (green) in HepG2 cell free culture (AID 720686); settings: Cell-free medium, green autofluorescence 485/535 nm; series mostly up to 46 µM
# [17] = qHTS assay for identifying genotoxic compounds that show differential cytotoxicity against isogenic chicken DT40 cell lines with known DNA damage response pathways - wild type cell line (AID 743012); settings: DT40 wild type chicken cells viability, CellTiter-Glo, 40 h; series mostly up to 68.4 µM; further: nearly all actives have a fitted effect of over 60% in size; further: potency means the concentration at half of the fitted maximal effect
# Outline: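 CellTiter-Glo luminescence readout of viability in wild type DT40 cells after 40 h compound exposure at 37 C/5% CO2; 300 cells/well; reagent incubated 30 min at room temperature before reading.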
# [18] = biological target: Androgen receptor (Homo sapiens) (UniProt P10275); assay: qHTS assay to identify small molecule agonists of the androgen receptor (AR) signaling pathway using the MDA cell line (AID 743040; further: nearly all actives have a fitted effect of over 20% in size); settings: MDA-kb2 AR-luc cells, MMTV luciferase, 16 h; series mostly up to 70.3 µM
# Outline: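 Testing was done with the MDA-kb2 AR-luc line, a human breast carcinoma stably transfected with MMTV-luciferase containing AR and GR response elements. Cells were exposed 16 h at 37C before ONE-Glo luminescence detection.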
# [19] = biological target: Androgen receptor (Homo sapiens) (UniProt P10275); assay: qHTS assay to identify small molecule antagonists of the androgen receptor (AR) signaling pathway using the MDA cell line (AID 743042; further: nearly all actives have a fitted effect of over 55% in size; further: potency means the concentration at half of the fitted maximal effect); settings: MDA-kb2 AR-luc, MMTV luciferase, R1881 antagonist, 16 h; series mostly up to 70.3 µM
# Outline: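 MDA-kb2 breast carcinoma cells carrying MMTV-luciferase (AR/GR responsive) were co-treated with compounds and the agonist R1881 for 16 h at 37C. Inhibition read as ONE-Glo luminescence; CellTiter-Fluor fluorescence measured in parallel for cytotoxicity.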
# [20] = activation: at 62.4 µM (top of the series)
# Tags describe the fitted curve by direction and shape or compound fluorescence and quenching.
# Androgen receptor (Homo sapiens), sequence (P10275 whole entry, looked up): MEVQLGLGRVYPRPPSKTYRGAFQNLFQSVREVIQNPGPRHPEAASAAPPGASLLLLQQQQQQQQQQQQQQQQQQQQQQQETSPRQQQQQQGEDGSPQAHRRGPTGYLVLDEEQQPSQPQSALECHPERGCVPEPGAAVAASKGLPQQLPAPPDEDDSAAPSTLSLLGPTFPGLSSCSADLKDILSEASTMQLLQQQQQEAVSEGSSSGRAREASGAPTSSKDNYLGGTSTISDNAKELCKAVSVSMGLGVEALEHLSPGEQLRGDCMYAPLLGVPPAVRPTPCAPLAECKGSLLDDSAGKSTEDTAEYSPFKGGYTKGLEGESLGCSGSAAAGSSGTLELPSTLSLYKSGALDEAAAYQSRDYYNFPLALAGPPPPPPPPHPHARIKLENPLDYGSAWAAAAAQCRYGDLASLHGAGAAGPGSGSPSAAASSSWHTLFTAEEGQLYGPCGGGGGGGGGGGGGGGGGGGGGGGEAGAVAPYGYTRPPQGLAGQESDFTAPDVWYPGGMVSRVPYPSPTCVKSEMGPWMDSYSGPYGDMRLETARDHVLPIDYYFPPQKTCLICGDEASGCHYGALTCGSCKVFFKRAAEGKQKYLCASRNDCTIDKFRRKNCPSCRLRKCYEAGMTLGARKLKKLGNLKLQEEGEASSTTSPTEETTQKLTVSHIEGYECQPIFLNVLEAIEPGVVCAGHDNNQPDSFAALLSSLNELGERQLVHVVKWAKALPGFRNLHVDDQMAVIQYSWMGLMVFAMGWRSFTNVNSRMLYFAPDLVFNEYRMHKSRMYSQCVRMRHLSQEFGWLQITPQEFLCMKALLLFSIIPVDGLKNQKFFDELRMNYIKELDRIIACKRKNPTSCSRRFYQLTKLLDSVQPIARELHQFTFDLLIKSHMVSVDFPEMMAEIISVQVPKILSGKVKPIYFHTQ
# Glucocorticoid receptor (Homo sapiens), sequence (P04150 whole entry, looked up): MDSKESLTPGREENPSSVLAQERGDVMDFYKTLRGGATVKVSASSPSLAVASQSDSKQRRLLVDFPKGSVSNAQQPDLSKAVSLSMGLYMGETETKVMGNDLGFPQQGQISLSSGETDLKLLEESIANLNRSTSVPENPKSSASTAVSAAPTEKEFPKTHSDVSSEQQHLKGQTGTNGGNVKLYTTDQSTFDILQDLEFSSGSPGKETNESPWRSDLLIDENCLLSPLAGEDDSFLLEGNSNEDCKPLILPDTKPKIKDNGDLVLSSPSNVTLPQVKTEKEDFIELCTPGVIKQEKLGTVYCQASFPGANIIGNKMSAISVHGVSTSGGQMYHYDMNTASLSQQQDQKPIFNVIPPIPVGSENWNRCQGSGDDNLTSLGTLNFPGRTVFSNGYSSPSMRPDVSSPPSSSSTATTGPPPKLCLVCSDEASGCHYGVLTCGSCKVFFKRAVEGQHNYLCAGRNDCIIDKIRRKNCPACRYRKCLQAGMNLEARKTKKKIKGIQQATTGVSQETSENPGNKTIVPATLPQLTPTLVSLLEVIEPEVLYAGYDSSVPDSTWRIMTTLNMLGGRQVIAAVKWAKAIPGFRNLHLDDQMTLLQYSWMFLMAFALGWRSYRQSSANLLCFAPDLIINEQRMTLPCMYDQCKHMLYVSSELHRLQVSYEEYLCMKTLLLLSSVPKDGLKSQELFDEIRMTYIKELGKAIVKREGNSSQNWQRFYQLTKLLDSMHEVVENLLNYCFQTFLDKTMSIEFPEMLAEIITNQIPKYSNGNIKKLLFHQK
structure (smiles),measurement,setting,value
Cc1ccc(C(C)(C)c2ccc(C)cc2)cc1,outcome,[1],inactive
same,Potency,[2],inactive
same,outcome,[3],inactive
same,outcome,[4],inactive
same,outcome,[5],inactive
same,Potency,[6],inactive
same,Potency,[7],inactive
same,Potency,[8]; [20],inactive
same,Potency,[9],inactive
same,Potency,[10],inactive
same,Potency,[11],inactive
same,Potency,[12],inactive
same,Potency,[13],inactive
C[C@H]1O[C@@H](O[C@H]2CC[C@@]3(C)[C@H](CC[C@@H]4[C@@H]3C[C@@H](O)[C@]3(C)[C@@H](C5=CC(=O)OC5)CC[C@]43O)C2)C[C@H](O)[C@@H]1O[C@H]1C[C@H](O)[C@H](O[C@H]2C[C@H](O)[C@H](O[C@@H]3O[C@H](CO)[C@@H](O)[C@H](O)[C@H]3O)[C@@H](C)O2)[C@@H](C)O1,outcome,[1],inactive
same,Potency,[2],inactive
same,outcome,[3],inactive
same,outcome,[4],inactive
same,outcome,[5],inactive
same,Potency,[6],inactive
same,Potency,[7],inactive
same,Potency,[8]; [20],inactive
same,Potency,[10],1.34 µM (active)
same,Potency,[11],1.33 µM (active)
same,Potency,[14],1.5 µM (active)
same,Potency,[12],0.268 µM (active)
same,Potency,[15],1.2 µM (active)
same,Potency,[13],inactive
Cc1cc(-c2ccc(N=Nc3ccc4c(S(=O)(=O)O)cc(S(=O)(=O)O)c(N)c4c3O)c(C)c2)ccc1N=Nc1ccc2c(S(=O)(=O)O)cc(S(=O)(=O)O)c(N)c2c1O,outcome,[1],inactive
same,Potency,[2],inactive
same,outcome,[3],inactive
same,outcome,[4],inactive
same,outcome,[5],inactive
same,Potency,[16],inactive
same,Potency,[7],inactive
same,Potency,[8]; [20],inactive
same,Potency,[9],inactive
same,Potency,[17],23.7 µM (active)
same,Potency,[11],23.7 µM (active)
same,Potency,[14],11.9 µM (active) and 23.7 µM (active)
same,Potency,[12],inactive
CC(C)COC(=O)OCN1C(=O)CN(CCN2CC(=O)N(COC(=O)OCC(C)C)C(=O)C2)CC1=O,outcome,[1],inactive
same,Potency,[2],inactive
same,outcome,[3],inactive
same,outcome,[4],inactive
same,outcome,[5],inactive
same,Potency,[6],inactive
same,Potency,[7],inactive
same,Potency,[8]; [20],inactive
same,Potency,[9],inactive
same,Potency,[10],inactive
same,Potency,[11],inactive
same,Potency,[14],0.188 µM (active)
same,Potency,[12],inactive
O=C1c2c(O)cccc2[C@H]([C@@H]2O[C@H](CO)[C@@H](O)[C@H](O)[C@H]2O)c2cc(CO)cc(O)c21,outcome,[1],inactive
same,Potency,[2],inactive
same,outcome,[3],inactive
same,outcome,[4],inactive
same,outcome,[5],inactive
same,Potency,[16],inactive
same,Potency,[7],inactive
same,activation,[8]; [20],14.2% [inconclusive] (active)
same,activation,[8]; at 62.4 µM (top of the series),-0.87% (inactive)
same,Potency,[9],inactive
same,Potency,[10],inactive
same,Potency,[11],inactive
same,Potency,[14],inactive
same,Potency,[12],inactive
same,Potency,[13],inactive
C1CCc2nnnn2CC1,outcome,[1],inactive
same,Potency,[2],inactive
same,outcome,[3],inactive
same,outcome,[4],inactive
same,outcome,[5],inactive
same,Potency,[6],inactive
same,Potency,[7],inactive
same,Potency,[10],inactive
same,Potency,[17],inactive
same,Potency,[11],inactive
same,Potency,[14],inactive
same,Potency,[12],inactive
same,Potency,[13],inactive
CC(C)(C)c1ccc2c(S(=O)(=O)O)c(C(C)(C)C)ccc2c1,outcome,[1],inactive
same,Potency,[2],inactive
same,outcome,[3],inactive
same,outcome,[4],inactive
same,outcome,[5],inactive
same,Potency,[6],inactive
same,Potency,[7],inactive
same,Potency,[8]; [20],inactive
same,Potency,[9],inactive
same,Potency,[10],inactive
same,Potency,[17],inactive
same,Potency,[14],inactive
same,Potency,[12],inactive
same,Potency,[13],inactive
COc1cc(/C=C/C(=O)CC(=O)/C=C/c2ccc(O)c(OC)c2)ccc1O,outcome,[1],inactive
same,Potency,[2],inactive
same,outcome,[3],inactive
same,outcome,[4],inactive
same,outcome,[5],inactive
same,Potency,[16],inactive
same,Potency,[7],39.8 µM [fluorescent] (active)
same,Potency,[8]; [20],inactive
same,Potency,[9],23.9 µM (active) and inactive
same,Potency,[10],inactive
same,Potency,[17],8.41 µM (active) and 21.1 µM (active) and 17.3 µM (active)
same,Potency,[11],11.9 µM (active) and 12.3 µM (active)
same,Potency,[14],10.6 µM (active) and 26.6 µM (active) and 10.9 µM (active)
same,Potency,[12],inactive and 43.9 µM (active)
same,Potency,[18],inactive
same,Potency,[13],inactive
same,Potency,[19],26.6 µM (active) and inactive and 13.8 µM (active)
CN(C)CCOc1ccc(/C(=C(/CCCl)c2ccccc2)c2ccccc2)cc1,outcome,[1],inactive
same,Potency,[2],inactive
same,outcome,[3],inactive
same,outcome,[4],inactive
same,outcome,[5],inactive
same,Potency,[6],inactive
same,Potency,[7],inactive
same,Potency,[10],inactive
same,Potency,[17],11.9 µM (active) and 5.1 µM (active)
same,Potency,[11],2.66 µM (active) and 1.44 µM (active)
same,Potency,[14],9.44 µM (active) and 2.03 µM (active)
same,Potency,[12],16.3 µM (active)
same,Potency,[13],inactive
same,Potency,[19],inactive and 57.2 µM (active)
CNC(=O)C[C@@H](N)C(=O)N[C@@H](C(=O)N[C@@H]1C(=O)N2[C@@H]1SC(C)(C)[C@@H]2C(=O)O)c1ccc(O)cc1,outcome,[1],inactive
same,Potency,[2],inactive
same,outcome,[3],inactive
same,outcome,[4],inactive
same,outcome,[5],inactive
same,Potency,[6],inactive
same,Potency,[7],inactive
same,Potency,[8]; [20],inactive
same,Potency,[17],inactive
same,Potency,[14],inactive
same,Potency,[12],inactive
same,Potency,[13],inactive
CCCCCCCCCCCCCCCCC(C(=O)O)C(O)(CC(=O)O)C(=O)O (configuration not stated),outcome,[1],inactive
same,Potency,[2],inactive
same,outcome,[3],inactive
same,outcome,[4],inactive
same,outcome,[5],inactive
same,Potency,[6],inactive
same,Potency,[7],inactive
same,Potency,[17],inactive
same,Potency,[11],inactive
same,Potency,[14],inactive
same,Potency,[12],inactive
same,Potency,[18],inactive
same,Potency,[13],inactive
same,Potency,[19],inactive
O=C(O)/C=C/C(O)c1ccc(Cl)cc1 (configuration not stated),outcome,[1],inactive
same,Potency,[2],inactive
same,outcome,[3],inactive
same,outcome,[4],inactive
same,outcome,[5],inactive
same,Potency,[6],inactive
same,Potency,[8]; [20],inactive
same,Potency,[9],inactive
same,Potency,[17],inactive
same,Potency,[11],inactive
same,Potency,[14],inactive
same,Potency,[12],inactive
same,Potency,[15],inactive
same,Potency,[18],inactive
same,Potency,[19],inactive

# From PubChem BioAssay (Tox21)
